High-throughput results: PubChem BioAssay, National Center for Advancing Translational Sciences (NCATS)
An excerpt weighted towards active compounds, which were near 10% of everything screened.
HP1b chromo inh: HTS for Inhibitors of HP1-beta Chromodomain Interactions with Methylated Histone Tails; AID 540317, 2011; Chromobox protein homolog 1 (Homo sapiens), P83916; 390,000 compounds, 0.56% hits; Potency, µM (doses to about 114 µM), for inactives: at the highest dose activity change, negative = inhibition, actives largely listed as inhibitors; AlphaScreen HP1-beta / biotin-H3K9me3 peptide binding; also: nearly all actives have a fitted effect of over 70% in size
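AlphaScreen: HP1-beta (50 nM) preformed 30 min with biotin-H3(1-18)K9me3 peptide (50 nM) in PBS pH 7.4, 0.01% Tween-20. Compound added for 30 min at RT, then streptavidin donor/nickel chelate acceptor beads (10 ug/mL) for 30 min.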
GLS inh: qHTS for Inhibitors of Glutaminase (GLS); Glutaminase kidney isoform, mitochondrial (Homo sapiens), O94925; GLS enzymatic activity, qHTS titration; Potency, µM (series often up to 45.5 µM), inactives show top-dose activity change, negative = inhibition, actives largely listed as inhibitors; 410,000 compounds, 0.21% hits; AID 624170, 2012; also: % is scaled to controls: 0 for no effect and ±100 for the full control effect
Target sequence (O94925 whole entry, looked up, canonical isoform): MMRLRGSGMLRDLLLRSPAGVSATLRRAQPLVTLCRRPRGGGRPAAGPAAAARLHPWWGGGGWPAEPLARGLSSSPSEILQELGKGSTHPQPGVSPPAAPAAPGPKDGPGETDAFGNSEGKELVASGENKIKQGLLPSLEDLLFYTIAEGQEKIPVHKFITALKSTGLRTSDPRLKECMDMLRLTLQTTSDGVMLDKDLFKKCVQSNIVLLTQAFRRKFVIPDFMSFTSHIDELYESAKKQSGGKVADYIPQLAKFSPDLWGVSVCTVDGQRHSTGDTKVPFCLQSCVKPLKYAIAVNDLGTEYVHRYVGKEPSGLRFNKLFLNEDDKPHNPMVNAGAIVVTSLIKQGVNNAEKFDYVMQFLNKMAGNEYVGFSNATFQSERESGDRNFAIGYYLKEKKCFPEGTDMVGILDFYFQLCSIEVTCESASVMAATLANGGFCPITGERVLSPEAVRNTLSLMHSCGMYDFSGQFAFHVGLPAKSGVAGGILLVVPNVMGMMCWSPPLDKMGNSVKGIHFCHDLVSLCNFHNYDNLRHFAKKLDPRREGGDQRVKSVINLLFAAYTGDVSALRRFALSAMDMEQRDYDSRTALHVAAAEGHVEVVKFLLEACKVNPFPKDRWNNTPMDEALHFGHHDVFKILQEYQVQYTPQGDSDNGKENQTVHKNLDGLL
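hKGA in 45 mM KH2PO4 pH 8.2, 0.02% Tween-20 with pin-transferred compounds; 1 mM L-glutamine (stock) plus glutamate oxidase/HRP/Amplex Red coupling added. Fluorescence read initially and after 30 min at RT.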
G9a inh: qHTS Assay for Inhibitors of Histone Lysine Methyltransferase G9a; AID 504332, 2011; G9a H3K9 monomethylation, AlphaScreen, 2 h; Histone-lysine N-methyltransferase EHMT2 (Homo sapiens), Q96KQ7; Potency, µM (doses to about 102 µM), without a hit: top-dose activity, negative = inhibition, actives largely listed as inhibitors; 350,000 compounds, 8.8% hits; also: % is scaled to controls: 0 for no effect and ±100 for the full control effect; nearly all actives have a fitted effect of over 75% in size
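Enzyme 20 nM + cpd, 15 min RT; add b-H3K9 pep 500 nM / SAM 20 uM; 2 h RT; anti-H3K9me1 Ab 0.5 ug/mL + SA donor / anti-rabbit acceptor beads 20 ug/mL each, 10 min; AlphaScreen read.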
BAZ2B block: qHTS Assay for Inhibitors of BAZ2B | AlphaScreen BAZ2B-H3K14Ac peptide displacement | Potency, µM (highest dose often 114 µM), without a hit: at the top dose activity change, negative = inhibition, hits mostly inhibitors | 360,000 compounds, 4.4% hits | AID 504333, 2011; also: % is scaled to controls: 0 for no effect and ±100 for the full control effect; nearly all actives have a fitted effect of over 60% in size
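Protein-peptide AlphaScreen: BAZ2B 50 nM, b-H3K14Ac 50 nM, 1x PBS pH 7.4 + 0.01% Tween-20. Preincubation 30 min RT; cpd 30 min RT (top 110 uM); beads 20 min RT, light-protected.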
JMJD2A Tudor: qHTS Assay for Inhibitors of JMJD2A-Tudor Domain | Lysine-specific demethylase 4A (Homo sapiens), O75164 | AlphaScreen JMJD2A-Tudor / H3K4me3 peptide binding | Potency, µM (top dose mostly 114 µM), without a hit: at the top dose activity change, negative = inhibition, hits mostly inhibitors | AID 504339, 2011 | 390,000 compounds, 4.4% hits; also: % is scaled to controls: 0 for no effect and ±100 for the full control effect; nearly all actives have a fitted effect of over 50% in size
* marks the source's active call; other numbers are inactive results; ? = inconclusive; / = no result shown; [ ] = dose if it differs, or a comment. Calls follow the shape of the dose curve; as a rule, active = well fitted curve in the direction sought with a large enough effect; inconclusive = small, poorly fitted or top-dose-only effect, or another doubt; inactive = no such curve, though single readings can be large; an effect the other way counts as inactive or inconclusive. Potency is read from the fitted curve at half-maximal effect.

SMILES	HP1b chromo inh	GLS inh	G9a inh	BAZ2B block	JMJD2A Tudor
CCOC(=O)c1cc2c(=Cc3ccc(N(C)C)cc3)c3ccccc3n2[n+]1C	50.1µM*	29.2%	/	/	25.1µM*
Cn1cnc(S(=O)(=O)N2CCC(C(=O)NCc3ccccc3)CC2)c1	-4.8%	-9.3%	-5.1%[59 µM]	?	-5.3%
O=C(O)c1cccc(S(=O)(=O)N2CCN(C(c3ccccc3)c3ccccc3)CC2)c1	24.1%	-2.1%	35.5µM*	?	-15.4%
CC1(Oc2ccc(-n3ccnc3)cc2)CCN(Cc2cccn2-c2nccs2)C1 (stereo unspecified)	/	12.0%	/	/	/
COc1ccccc1OCC(=O)Nc1ccc2c(c1)OCO2	-7.8%	-2.7%	-19.1%	50.1µM*	?
O=C(C=Cc1ccco1)c1cc(Cl)ccc1O	50.1µM*	10.5%	/	/	22.4µM*
C=C(C)C(=O)Nc1cccc(C2=NOC3(C2)C[C@H](C(N)=O)N(C(=O)c2ccccc2)C3)c1 (stereo partly specified)	?	5.1%	?	44.7µM*	22.4µM*
CCCCCc1cc(=O)oc2c(C(CCN(CC)CC)c3ccc(N(C)C)cc3)c(OC)cc(OC)c12 (stereo unspecified)	?	18.1%	?	14.1µM*	28.2µM*
N#Cc1ccc(C(=O)N2CCN(S(=O)(=O)c3ccc(Br)s3)CC2)cc1	40.4%	-3.4%	?	-13.1%	-7.5%
CCOc1ccc(S(=O)(=O)Nc2ncn[nH]2)cc1	8.7%	-11.7%	20.6%	-1.0%	-7.0%
COC(=O)CCCC1=CC2=CC(=O)C(C)(OC(=O)CCc3ccccc3)C(=O)C2=CO1 (stereo unspecified)	-22.0%	-19.2%	-36.2%[59 µM]	56.2µM*	79.4µM*
O=Cc1coc2ccc3ccccc3c2c1=O	-20.7%	?	50.1µM*	-4.8%	?
CN(C(=O)c1cccc(NC(=O)Cc2cccc(NC(=O)C3CCCN(C(=O)C4CCC4)C3)c2)c1)C1CCC1 (stereo unspecified)	90.0%	0.4%	/	/	-8.0%
CCc1ccc(NC(=O)c2noc3c2CCCCC3)cc1	30.5%	-1.7%	17.6%[59 µM]	7.8%	7.5%
CCCS(=O)(=O)NC(=O)C1(C)CCN(C(=O)C2(c3ccc(Cl)cc3)CCCC2)C1 (stereo unspecified)	/	-11.2%	/	/	/
CCc1ccccc1NNC(=O)c1cc(C)on1	49.6%	8.7%	3.16µM*	2.3%	-10.3%
CC(=O)Nc1ccc(S(=O)(=O)N(C)CC(=O)Nc2ccccc2N2CCCC2)cc1	10.8%	7.1%	44.7µM*	-28.0%	-12.4%
C=CCc1ccc(OCCN2CCc3ccccc3C2)c(OC)c1	?	1.6%	10µM*	50.1µM*	?
CN(CCO)c1ccc(C(C(=O)c2ccccc2)c2ccc(N(C)CCO)cc2)cc1	?	32.0%	3.6%[2.33 µM]	44.7µM*	44.7µM*
O=C(NC(=S)Nc1ccc(Cl)cc1)c1ccccc1	68.3%	2.8%	-38.2%	?	-15.9%
COc1cccc(OC)c1C(=O)Nc1nc(-c2ccccc2)cs1	36.1%	-13.1%	-4.7%	-10.2%	-20.1%
N#CCCN(C(=O)COC(=O)CNC(=O)C12CC3CC(CC(C3)C1)C2)c1ccccc1	16.9%	-7.5%	-3.0%[0.501 µM]	-4.3%	-13.7%
COc1ccc(OCCCCn2c(C3CC(=O)N(c4cccc(Cl)c4)C3)nc3ccccc32)cc1 (stereo unspecified)	4.0%	0.1%	?	-19.0%	-23.2%
CC(=O)N1C[C@H]2CON(C)[C@H]2C[C@H]1c1cccc(-c2ccc(C#N)cc2)c1	/	-3.0%	/	/	/
c1cc2c(cn1)cnc1cscc12	32.3%	-8.0%	79.4µM*	-0.9%	10.0%
SMILES	HP1b chromo inh	GLS inh	G9a inh	BAZ2B block	JMJD2A Tudor
Cc1ccc2ccc(C)[n+](CCCS(=O)(=O)[O-])c2c1	?	6.4%	-35.4%	-11.7%	-32.3%[11.4 µM]
Nc1nc2ncc(C(=O)c3cc(F)ccc3O)cc2s1	28.9%	-6.9%	/	-12.0%	3.1%
Cc1cc(C)cc(N2C(=O)CC(Sc3nnnn3-c3ccccc3)C2=O)c1 (stereo unspecified)	18.7%	3.3%	-39.2%[0.501 µM]	?	-15.2%
Cn1cccc1Cc1nnc(SCC(=O)NC2CCCC2)n1-c1ccc(F)cc1	36.9%	-1.6%	70.8µM*	-7.1%	-29.6%
CS(=O)(=O)c1cccc(C(=O)N(CCc2ccccc2)Cc2cccs2)c1	25.4%	-3.2%	79.4µM*	8.2%	0.0%
COC(=O)c1c(NC(=O)C2CC2)sc2c1CCN(C(C)=O)C2	39.3%	-1.0%	44.7µM*	-0.2%	-10.6%
Cc1c(C(=O)OC(C)C(=O)N(C)Cc2ccccc2)oc2ccccc12 (stereo unspecified)	55.8%	-11.8%	/	/	-3.3%
CCc1cccc(NC(=O)CC2Oc3ccc(C)cc3NC2=O)c1 (stereo unspecified)	7.3%	-13.4%	-11.3%[59 µM]	-26.1%	1.5%
CC12CCC3c4ccc(OCc5ccccc5)cc4CCC3C1CC(O)C2O (stereo unspecified)	/	/	-34.4%[2.33 µM]	/	/
Cc1cccc(/C=N/n2c(COc3ccccc3)n[nH]c2=S)c1	4.4%	7.1%	3.16µM*	?	?
CN(CP(=O)(O)CN(C)S(C)(=O)=O)S(C)(=O)=O	8.9%	-0.7%	-45.0%[12.7 µM]	89.1µM*	50.1µM*
FC(F)(F)c1ccc(Cl)c(-n2c(-c3cc(C4CC4)[nH]n3)n[nH]c2=S)c1	13.1%	13.7%	8.91µM*	-20.2%	?
Cc1cc(OCCOCCNC(C)C)cc(C)c1Cl	-18.1%	-1.2%	?	79.4µM*	3.16µM*
O/N=C\c1cccn1-c1nccs1	8.3%	0.7%	2.9%	-7.5%	-7.7%
COc1ccc(OC)c(NC(=O)CN2CCCN(Cc3ccccc3Cl)S2(=O)=O)c1	52.2%	3.0%	-3.4%[59 µM]	?	-13.1%
C#CCOCCOCCOCCNc1nc(N2CCN(C(=O)CCCCCCCCCCNC(=O)[C@@H](CCSC)n3cc(CCO)nn3)CC2)nc(N2CCN(C(=O)CCCCCCCCCCNC(=O)[C@H]([C@@H](C)CC)n3cc(CCCCCN)nn3)CC2)n1	?	?	19.5%[2.33 µM]	?	56.2µM*
OCCN1CCN(Cc2ccc3ccccc3c2)CC1	?	0.4%	/	50.1µM*	20µM*
COC(=O)[C@@]1(Cc2ccc(OC)cc2)[C@H]2c3cc(C(=O)N(C)C)n(CCSCCO)c3C[C@H]2CN1C(=O)c1ccccc1	18.3%	5.5%	56.2µM*	?	-25.5%
O=C(CCN1C(=O)C2CC=CCC2C1=O)Nc1ccc(S(=O)(=O)N2CCCCC2)cc1 (stereo unspecified)	15.0%	1.3%	?	7.9%	-3.4%
CCN1CCN(C(=O)C(C)Sc2nc3nc(C)cc(C)n3n2)CC1 (stereo unspecified)	32.2%	-8.5%	/	/	-6.9%
O=S(=O)(NCC(c1ccco1)N1CCN(c2ccccc2F)CC1)c1ccccc1 (stereo unspecified)	-5.3%	1.1%	0.7%[59 µM]	-31.0%	-34.2%
